Reference: PubChem BioAssay AID463173 (ICCB-Longwood Screening Facility, Harvard Medical School, 2010)
The whole screen tested about 52,000 compounds, of which about 4,300 (8.3%) were called active. This is one part of a sample in which actives are shown more often than they occur. A number with no mark means an inactive call. Cut-off read from the data, not from the text of the source: active = survival mostly below about 52% (no sharp cut-off); inactive = mostly above about 56%.

Test system: DeltatarO mutant
Experiment: growth inhibition of S. aureus wild type versus tarO mutant, primary screen, teichoic acid synthesis inhibitors, RN4220, OD600 (AID 463173)
Conditions: OD600, 18 h, hits give low values, screened at 18.75 µg/mL (by protocol)

SMILES | survival
O=C(CN1C(=O)COc2ccc(S(=O)(=O)N3CCCCCC3)cc21)NCc1ccc(Cl)cc1 | 113%
O=C(Nc1ccc(Cl)cc1)C1CCC(CNS(=O)(=O)c2ccc(Br)s2)CC1 (configuration not stated) | 86%
COc1ccc(Cn2c(CNC(=O)Cc3cccc([N+](=O)[O-])c3)nc3cccnc32)cc1 | -5% (active)
CCN(C(=O)CCS(=O)(=O)c1cccc2nsnc12)c1cccc(C)c1 | 74%
CCCn1c(=O)n(-c2cc(Cl)c(OC)cc2OC)c(=O)c2c3c(sc21)CN(C(C)=O)CC3 | 62%
NC(=O)c1c(NC(=O)c2cc(-c3ccc(F)cc3)on2)sc2c1CCCC2 | 62%
COc1ccc(S(=O)(=O)Nc2ccc3c(c2)CCCN3S(=O)(=O)c2ccc(C)cc2)cc1F | 74%
COc1ccc2nc(NS(=O)(=O)Cc3ccccc3)sc2c1 | 75%
O=c1oc2cc(Br)ccc2n1CO | 105%
COc1ccccc1CCNC(=O)c1ccc2c(c1)c(C)c(C)n2C | 95%
COc1ccc(N2CC(C(=O)Nc3ccccc3-c3nc(-c4ccc(C)cc4)no3)CC2=O)cc1 (configuration not stated) | 54% (active)
O=C(Nc1nc2n(n1)C(c1ccc(F)cc1)C=C(c1ccc(Cl)cc1)N2)c1ccc([N+](=O)[O-])cc1 (configuration not stated) | 64%
CCCCC1CCC(C(=O)N2CC(=O)Nc3ccc(F)cc3C2c2ccc(F)cc2)CC1 (configuration not stated) | 38% (active)
Cc1nc(SCc2cc(=O)c3cccc(F)c3[nH]2)n[nH]1 | 94%
COc1cc(S(=O)(=O)N2CCN(C)CC2)c(C)cc1C | 78%
CSCCC(NS(=O)(=O)c1ccc2c(c1)oc(=O)n2C)C(=O)NCc1ccc(Cl)cc1 (configuration not stated) | 92%
COc1ccc(CNC(=O)c2nc(SC(C)C)ncc2Cl)cc1 | 114%
CCOC(=O)c1cnc2c(C)c(Cl)ccc2c1NCCc1ccc(OC)c(OC)c1 | 17% (active)
Cc1ccc(-n2nc(C(=O)Nc3ccc(C)c(F)c3)c3c4ccccc4n(C)c3c2=O)cc1 | 92%
CCOc1ccc(OCCOCCn2c(-c3ccc(Cl)cc3)nc3ccccc3c2=O)cc1 | 26% (active)
O=c1oc2c(F)cc(F)cc2cc1S(=O)(=O)c1ccc(F)cc1 | 60%

SMILES | survival
Cc1c(Cl)cccc1NC(=O)CCS(=O)(=O)c1cccc2nsnc12 | 78%
c1ccc(-c2cc3ccsc3s2)cc1 | 99%
Cc1ccc(NC(=O)Cn2ccn(Cc3ccc(Cl)cc3)c(=O)c2=O)cc1C | 111%
CN(C)S(=O)(=O)N(CC(=O)NCCSCc1ccc(Cl)cc1Cl)c1ccccc1 | 47% (active)
COc1cccc(CNC(=O)c2nnc(Cc3ccc(Cl)cc3)o2)c1 | 91%
COC(=O)c1ccccc1NS(=O)(=O)c1cc2c(cc1C)N(C)CCO2 | 87%
CCOc1ccc2[nH]c(=O)c(CN(Cc3cccnc3)S(=O)(=O)c3ccccc3)cc2c1 | 86%
CCCSc1ncc(Cl)c(C(=O)Nc2sc3c(c2C(N)=O)CCCC3)n1 | 46% (active)
CCOC(=O)c1noc2nc(C)n(CC(=O)Nc3cccc(OC)c3)c(=O)c12 | 108%
COc1ccc(-n2c(SCC(=O)N3CCCc4ccccc43)nc3c([nH]c4ccccc43)c2=O)cc1 | 101%
O=C(CSc1cn(CCNC(=O)c2cccc(C(F)(F)F)c2)c2ccccc12)Nc1ccc2c(c1)OCCO2 | 87%
COc1ccc(-c2nc(CSCC(=O)N3CCN(c4ccccc4)CC3)c(C)o2)cc1 | 60%
COc1ccccc1NC(=O)CN1C(=O)CSc2ccc(S(=O)(=O)N3CCCC3)cc21 | 99%
COc1ccc(CNC(=O)Cn2c(=O)nc(-c3ccccc3)c3ccccc32)cc1OC | 89%
O=C(Cn1c(=O)nc(-c2ccccc2)c2cc(Cl)ccc21)NCc1ccccc1 | 83%
CCN(CC)c1ncccc1C(=O)NCc1cccs1 | 81%
CCOCCCN(Cc1ccco1)C(=O)c1cc2c(s1)-c1c(C)cccc1OC2 | -3% (active)
CC(C)Oc1ccc(CNC(=O)C2=Cc3ccccc3OC2)cc1 | 67%
C#CCn1c(O)c(N=NC(=O)c2ccccc2-n2cccc2)c2ccccc21 | 60%
CC(C)NS(=O)(=O)c1ccc(OCC(=O)N2CCN(c3cccc(Cl)c3)CC2)cc1 | 95%
CCOc1ccc(C(=O)Nc2ccc3oc(-c4ccncc4)nc3c2)cc1 | 74%

SMILES | survival
COc1ccc(C2CC(=O)c3c([nH]c(C(=O)OCCOc4ccccc4)c3C)C2)cc1OC (configuration not stated) | 99%
COc1cc2c(cc1OC)C(c1ccc(Cl)cc1)N(c1ccc(C)c(F)c1)C(=O)C2 (configuration not stated) | 42% (active)
CCOC(=O)c1ccccc1NC(=O)c1cc2ccc3cccnc3c2[nH]1 | 117%
Cc1ccc(S(=O)(=O)c2nc(-c3ccco3)oc2SCc2ccc(F)cc2)cc1 | 66%
Cc1n[nH]c(C)c1S(=O)(=O)N(CC(=O)NCc1ccccc1Cl)c1ccc(C(C)C)cc1 | 52%
Cc1cccc(-c2nc(S(=O)(=O)c3ccc(Cl)cc3)c(N3CCCCCC3)o2)c1 | 46% (active)
COc1ccc(-c2oc3ncn4nc(COc5ccccc5C)nc4c3c2-c2ccc(OC)cc2)cc1 | 79%
COc1cc(OC)cc(-c2nc3nc(C)c(CCC(=O)Nc4ccc(Cl)cc4)c(C)n3n2)c1 | 65%
O=C(C1CC1)N1CCc2cc(Br)cc(S(=O)(=O)N3CCN(c4cccc(Cl)c4)CC3)c21 | 62%
O=C(O)CCc1ccc(-c2ccc(Br)cc2)n1-c1ccccc1O | 64%
CCS(=O)(=O)c1ncc(Cl)c(C(=O)N2CCN(c3ccc(OC)cc3)CC2)n1 | 68%
Cc1ccc(-c2cc(C(=O)Oc3ccc(C#N)cc3)no2)cc1 | 97%
Cc1ccccc1NS(=O)(=O)c1ccc2[nH]cc(C(=O)NC3CCCCC3)c(=O)c2c1 | 85%
CCCCN(CC)C(=O)Cn1c(=O)n(-c2ccc(OCC)cc2)c(=O)c2c3c(sc21)CCC3 | 78%
COc1ccc(-c2nc(CSCC(=O)N3CCN(c4ccc(F)cc4)CC3)c(C)o2)cc1 | 57%
COc1ccc(-c2nc(C)c(CCNS(=O)(=O)c3cc(C)c(C)cc3C)s2)cc1 | 72%
CCOc1ccc(C(=O)N(Cc2nc(-c3cccc(C)c3)no2)C(C)C)cc1 | 0% (active)
CCCCCNC(=O)CCCCCn1c(=O)[nH]c2ccsc2c1=O | 81%
Cc1ccc(-c2cn3c(n2)sc2cc(C(=O)NCCCN4CCCCC4)ccc23)cc1 | -3% (active)
CCOC(=O)c1c(Oc2ccc(C(C)=O)cc2)nnc(-c2ccccc2)c1-c1ccccc1 | 67%
